# Inconclusive results are not listed. The source holds several records for some structures; these can differ, active in one and inactive in another. Activity calls are given as the source filed them. How the source made its calls: active means hit-call score of the fitted dose curve at least 0.9, where 1 is the maximum; inconclusive means response in the unintended direction; inactive means score below 0.9.
# Assays:
# [1] = TOX21_p53_BLA_p4_viability: Viability Assessment in the Tox21 HCT-116 p53 Agonism Beta-lactamase Assay, Phase 4 (AID 2283597);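 further: hits lower the luminescence signal meaning cytotoxicity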
# Outline: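 Following a 16 h exposure at 37C, the treated HCT116 wells were first read for the FRET ratio. They were then lysed with CellTiter-Glo, and ATP luminescence was recorded after 30 min at room temperature.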
# [2] = molecular target: Cellular tumor antigen p53 (Homo sapiens) (UniProt P04637); experiment: TOX21_p53_BLA_p5_ratio: Tox21 HCT-116 p53 Agonism Beta-lactamase Assay, Ratio, Phase 5 (AID 2283599)
# Chain of Cellular tumor antigen p53 (Homo sapiens) (P04637 whole entry, looked up): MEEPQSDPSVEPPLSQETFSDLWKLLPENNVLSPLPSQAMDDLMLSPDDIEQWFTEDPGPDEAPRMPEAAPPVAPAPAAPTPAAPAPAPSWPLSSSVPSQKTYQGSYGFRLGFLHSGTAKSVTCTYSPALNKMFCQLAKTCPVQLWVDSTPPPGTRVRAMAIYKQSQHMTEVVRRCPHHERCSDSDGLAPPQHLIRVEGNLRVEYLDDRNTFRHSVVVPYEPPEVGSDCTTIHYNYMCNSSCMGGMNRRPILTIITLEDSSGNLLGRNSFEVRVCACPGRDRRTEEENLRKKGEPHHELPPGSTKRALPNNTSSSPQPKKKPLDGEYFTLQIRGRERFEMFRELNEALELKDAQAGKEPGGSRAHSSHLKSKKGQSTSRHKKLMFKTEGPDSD
# Outline: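 HCT-116 cells carrying a p53-inducible beta-lactamase reporter were seeded at 4000 cells/well and dosed after 5 h with compound in DMSO (217-fold dilution). After 16 h at 37C, CCF4-AM substrate was added for 2 h, and the 460/530 nm emission ratio was scored as gain-of-signal versus DMSO.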
# [3] = TOX21_p53_BLA_p5_viability: Viability Assessment in the Tox21 HCT-116 p53 Agonism Beta-lactamase Assay, Phase 5 (AID 2283600)
# Outline: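 After the 460/530 nm beta-lactamase measurement, the wells received an ATP-detection luciferase reagent; signal was read 30 min later at RT. Compound treatment lasted 16 h on cells pre-incubated 5 h post-seeding.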
# [4] = molecular target: Cellular tumor antigen p53 (Homo sapiens) (UniProt P04637); experiment: TOX21_p53_BLA_p4_ratio: Tox21 HCT-116 p53 Agonism Beta-lactamase Assay, Ratio, Phase 4 (AID 2283601)
# Outline: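 HCT116 cells carrying an inducible beta-lactamase reporter were plated at 4000 cells/well, rested 5 h, then exposed to compounds in DMSO (217-fold dilution) for 16 h at 37C. CCF4-AM substrate was loaded 2 h at room temperature; 460/530 nm emission ratio scored gain-of-signal versus DMSO.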
# [5] = Tanguay_ZF_120hpf_MORT_legacy: (Legacy) Oregon State University Tanguay Lab 120 Hour Post-fertilization zebrafish Assay for Mortality (AID 2283633)
# Outline: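 Static waterborne exposure from 6 to 120 hpf at 28C of single dechorionated wild-type (5D) embryos per well, 0.64% DMSO final. Death recorded present/absent by brightfield at 24 and 120 hpf.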
# [6] = Tanguay_ZF_120hpf_YSE_legacy: (Legacy) Oregon State University Tanguay Lab 120 Hour Post-fertilization zebrafish Assay for Yolk Sac Edema (AID 2283634);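 on AC50: actives raise the incidence of yolk sac edema above the DMSO baseline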
# Outline: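 Presence or absence of yolk sac edema was recorded at 120 hpf in surviving larvae. These were wild-type Tropical 5D embryos, chorion removed at 4 hpf, held in static exposure at 28C from 6 hpf with 0.64% DMSO vehicle.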
# [7] = Tanguay_ZF_120hpf_AXIS_legacy: (Legacy) Oregon State University Tanguay Lab 120 Hour Post-fertilization zebrafish Assay for Body Axis Malformation (AID 2283635);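 on AC50: potency for an increased fraction of larvae scored with body axis malformation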
# Outline: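 Binary scoring of axis defects at 120 hpf under brightfield, fitted positive versus DMSO. Tropical 5D embryos, chorion removed by pronase at 4 hpf, were singly exposed in sealed, dark plates at 28C from 6 hpf; DMSO 0.64% final.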
# [8] = Tanguay_ZF_120hpf_EYE_legacy: (Legacy) Oregon State University Tanguay Lab 120 Hour Post-fertilization zebrafish Assay for Eye Malformation (AID 2283636)
# Outline: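 Dechorionated wild-type Tropical 5D zebrafish embryos were exposed statically from 6 hpf, one per well, to 120 hpf at 28C in sealed, foil-covered plates with 0.64% DMSO. Eye malformation was scored present/absent by brightfield microscopy against DMSO controls.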
# [9] = Tanguay_ZF_120hpf_SNOU_legacy: (Legacy) Oregon State University Tanguay Lab 120 Hour Post-fertilization zebrafish Assay for Snout Malformation (AID 2283637)
# Outline: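 Tropical 5D wild-type zebrafish embryos, dechorionated with pronase at 4 hpf, were exposed singly from 6 hpf to 120 hpf statically at 28C in 0.64% DMSO. Snout malformation was scored present/absent by brightfield microscopy, fitted against DMSO.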
# [10] = Tanguay_ZF_120hpf_OTIC_legacy: (Legacy) Oregon State University Tanguay Lab 120 Hour Post-fertilization zebrafish Assay for Otic Vesicle Malformation (AID 2283639)
# Outline: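 Embryos from 5D wild-type adults exposed in plates; DMSO 0.64% v/v final. Sealed, light-protected, 28C, static to 120 hpf. Otic vesicle malformation recorded as binary endpoint; gain-of-signal fitted vs DMSO.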
# [11] = Tanguay_ZF_120hpf_PE_legacy: (Legacy) Oregon State University Tanguay Lab 120 Hour Post-fertilization zebrafish Assay for Pericardial Edema (AID 2283640);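 on AC50: potency for increased incidence of pericardial edema versus DMSO baseline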
# Outline: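 Scoring was binary, by brightfield microscopy at 120 hpf, and skipped where mortality occurred. Wild-type embryos were kept under sealed, foil-covered static exposure at 28C in 0.64% (vol/vol) DMSO.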
# [12] = Tanguay_ZF_120hpf_BRAI_legacy: (Legacy) Oregon State University Tanguay Lab 120 Hour Post-fertilization zebrafish Assay for Brain Malformation (AID 2283641)
# Outline: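 Binary brightfield scoring of brain malformation at 120 hpf in Tropical 5D larvae held under static exposure at 28C (0.64% v/v DMSO), non-mortality endpoints skipped if dead. Positive control: 5uM trimethyltin chloride; fit versus DMSO.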
# [13] = Tanguay_ZF_120hpf_SOMI_legacy: (Legacy) Oregon State University Tanguay Lab 120 Hour Post-fertilization zebrafish Assay for Somite Malformation (AID 2283647)
# Outline: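 Binary somite-defect scoring at 120 hpf, omitted for embryos that died, in wild-type (Tropical 5D) zebrafish with chorion removed by pronase at 4 hpf; static exposure began 6 hpf, single embryos per well, 28C, 0.64% DMSO; fitted positive versus DMSO.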
# [14] = Tanguay_ZF_120hpf_PFIN_legacy: (Legacy) Oregon State University Tanguay Lab 120 Hour Post-fertilization zebrafish Assay for Pectoral Fin Malformation (AID 2283648);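 further: each larva judged yes or no for fin defect by brightfield with dead larvae skipped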
# Outline: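 Tropical 5D wild-type embryos, dechorionated with pronase at 4 hpf, were placed singly in wells at 6 hpf and statically exposed until 120 hpf at 28C, sealed and dark, with 0.64% (vol/vol) final DMSO; pectoral fin malformation scored present/absent.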
# [15] = Tanguay_ZF_120hpf_CFIN_legacy: (Legacy) Oregon State University Tanguay Lab 120 Hour Post-fertilization zebrafish Assay for Caudal Fin Malformation (AID 2283649)
# Outline: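 Binary brightfield scoring of caudal fin defects at 120 hpf after static, light-shielded exposure at 28C from 6 hpf. Tropical 5D embryos, chorion removed with pronase at 4 hpf, final DMSO 0.64%.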
# [16] = Tanguay_ZF_120hpf_PIG_legacy: (Legacy) Oregon State University Tanguay Lab 120 Hour Post-fertilization zebrafish Assay for Pigmentation Malformation (AID 2283650)
# Outline: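 Tropical 5D wild-type zebrafish embryos, dechorionated with pronase at 4 hpf, were exposed singly from 6 hpf to 120 hpf statically at 28C in sealed, dark plates with 0.64% DMSO; pigmentation scored present/absent by brightfield microscopy, fitted against DMSO.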
# [17] = Tanguay_ZF_120hpf_CIRC_legacy: (Legacy) Oregon State University Tanguay Lab 120 Hour Post-fertilization zebrafish Assay for Circulatory Malformation (AID 2283651)
# Outline: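 Read-out: presence or absence of circulatory malformation at 120 hpf, scored by brightfield microscopy, fitted in the gain-of-signal direction against DMSO baseline. Wild-type 5D larvae were exposed from 6 hpf after enzymatic chorion removal.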
# [18] = Tanguay_ZF_120hpf_SWIM_legacy: (Legacy) Oregon State University Tanguay Lab 120 Hour Post-fertilization zebrafish Assay for Swim Bladder Malformation (AID 2283654);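 further: swim bladder malformation in each larva scored yes or no under brightfield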
# Outline: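 Dechorionated Tropical 5D wild-type embryos, placed singly from 6 hpf, were statically exposed at 28C to 120 hpf with 0.64% DMSO final; swim bladder malformation was scored present/absent by brightfield microscopy, gain of signal relative to DMSO controls.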
# [19] = Tanguay_ZF_120hpf_JAW_legacy: (Legacy) Oregon State University Tanguay Lab 120 Hour Post-fertilization zebrafish Assay for Jaw Malformation (AID 2283638)
# Outline: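 Binary jaw-malformation call at 120 hpf by brightfield microscopy. Embryos (Tropical 5D strain, chorion removed at 4 hpf) were dosed statically at 6 hpf, one per well, at 28C with 0.64% DMSO. Embryos that died were not scored.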
smiles,measurement,setting,value
Cc1ccc(O)c(C)c1,outcome,[1],inactive
same,outcome,[2],inactive
same,outcome,[3],inactive
same,outcome,[4],inactive
same,outcome,[5],inactive
same,outcome,[6],inactive
same,outcome,[7],inactive
same,outcome,[8],inactive
same,outcome,[9],inactive
same,outcome,[10],inactive
same,outcome,[11],inactive
same,outcome,[12],inactive
same,outcome,[13],inactive
same,outcome,[14],inactive
same,outcome,[15],inactive
same,outcome,[16],inactive
same,outcome,[17],inactive
same,outcome,[18],inactive
CN(C)CCO,outcome,[1],inactive
same,outcome,[2],inactive
same,outcome,[3],inactive
same,outcome,[4],inactive
same,outcome,[5],inactive
same,outcome,[6],inactive
same,outcome,[7],inactive
same,outcome,[8],inactive
same,outcome,[9],inactive
same,outcome,[10],inactive
same,outcome,[11],inactive
same,outcome,[12],inactive
same,outcome,[13],inactive
same,outcome,[14],inactive
same,outcome,[15],inactive
same,outcome,[16],inactive
same,outcome,[17],inactive
same,outcome,[18],inactive
C[C@]12CCC(=O)C=C1CC[C@@H]1[C@@H]2CC[C@@]2(C)[C@H]1CC[C@]2(C)O,outcome,[1],inactive
same,AC50,[2],47.1 µM (active)
same,outcome,[2],inactive
same,outcome,[3],inactive
same,AC50,[4],48.6 µM (active)
same,outcome,[4],inactive
same,outcome,[5],inactive
same,outcome,[6],inactive
same,outcome,[10],inactive
same,outcome,[12],inactive
same,outcome,[13],inactive
same,outcome,[15],inactive
same,outcome,[16],inactive
same,outcome,[17],inactive
same,outcome,[18],inactive
O=C(O)C(F)(F)C(F)(F)C(F)(F)C(F)(F)C(F)(F)C(F)(F)C(F)(F)C(F)(F)F,AC50,[1],46.1 µM (active)
same,AC50,[2],82.9 µM (active)
same,outcome,[3],inactive
same,outcome,[4],inactive
same,outcome,[5],inactive
same,outcome,[6],inactive
same,outcome,[7],inactive
same,outcome,[8],inactive
same,outcome,[9],inactive
same,outcome,[10],inactive
same,outcome,[11],inactive
same,outcome,[12],inactive
same,outcome,[13],inactive
same,outcome,[14],inactive
same,outcome,[15],inactive
same,outcome,[16],inactive
same,outcome,[17],inactive
same,outcome,[18],inactive
ClC(Cl)=C(c1ccc(Cl)cc1)c1ccc(Cl)cc1,outcome,[1],inactive
same,outcome,[2],inactive
same,outcome,[3],inactive
same,outcome,[4],inactive
same,outcome,[5],inactive
same,outcome,[6],inactive
same,outcome,[7],inactive
same,outcome,[8],inactive
same,outcome,[9],inactive
same,outcome,[11],inactive
same,outcome,[12],inactive
same,outcome,[13],inactive
same,outcome,[14],inactive
same,outcome,[15],inactive
same,outcome,[17],inactive
same,outcome,[18],inactive
CC(c1ccc(O)cc1)(c1ccc(O)cc1)c1ccc(O)cc1,outcome,[1],inactive
same,outcome,[2],inactive
same,outcome,[3],inactive
same,AC50,[4],80.8 µM (active)
same,outcome,[5],inactive
same,outcome,[6],inactive
same,outcome,[7],inactive
same,outcome,[8],inactive
same,outcome,[9],inactive
same,outcome,[19],inactive
same,outcome,[10],inactive
same,outcome,[12],inactive
same,outcome,[13],inactive
same,outcome,[14],inactive
same,outcome,[15],inactive
same,outcome,[16],inactive
same,outcome,[17],inactive
same,outcome,[18],inactive
CO/C=C(/C(=O)OC)c1ccccc1COc1cccc(C(F)(F)F)n1,outcome,[1],inactive
same,AC50,[2],4.18 µM (active)
same,outcome,[3],inactive
same,AC50,[4],5.53 µM (active)
same,outcome,[5],inactive
same,AC50,[6],4.88 µM (active)
same,AC50,[7],6.06 µM (active)
same,AC50,[8],3.83 µM (active)
same,AC50,[9],2.99 µM (active)
same,AC50,[10],12.7 µM (active)
same,AC50,[11],2.43 µM (active)
same,AC50,[12],3.77 µM (active)
same,AC50,[13],18.1 µM (active)
same,AC50,[14],5.66 µM (active)
same,AC50,[15],9.15 µM (active)
same,AC50,[16],19.7 µM (active)
same,AC50,[17],9.76 µM (active)
same,AC50,[18],14.5 µM (active)

# From PubChem BioAssay (EPA / NIEHS)
